Test results taken from PubChem BioAssay.

Assay: probe aLefty1 binding on compound microarray – biochemical, small-molecule microarray, 635/667 nm fluorescence, primary screen (AID 1153);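 further: score merges spot fluorescence with signal-to-noise ratio from the scanned slide images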
Conditions: higher = more signal

Row | SMILES | composite z-score
1 | Cc1cc(C)c(-c2cc([C@H](C)ON=C[C@@H](C)[C@H](OCc3ccccc3)C(C)C)on2)c(C)c1 | -0.0501
2 | CC(CCN1CCCCc2nc(C)c(C)cc21)=NO[C@H](C)c1cn([C@@H]2COC[C@H]2O)nn1 | -0.0088
3 | COC(=O)[C@H](C)NC(=O)CCC1CC(OC(=O)NCc2ccc3c(c2)OCO3)CC2(CCCC(COC(=O)NCc3ccccc3)O2)O1 (stereo partly specified) | -0.0061
4 | CC(=O)OC[C@H]1O[C@H](C#CCC2CCCCC2)C=C[C@@H]1OC(C)=O | -0.19
5 | CN1CCc2nc(-c3ccccc3)c(-c3ccccc3)cc2C1 | -0.0748
6 | CO[C@H]1COC(=O)CCC[C@H](C)[C@H](OC)COC(=O)CC=C[C@@H]1C | -0.0626
7 | COCOc1ccc(Br)cc1C(=O)C=Cc1ccc2c(c1)OCO2 | -0.103
8 | CCN1C(=O)[C@H]2[C@H]3[C@H](O)[C@H](O)CC(=NO[C@@H](C)c4cc(-c5c(C)cc(C)cc5C)no4)[C@@H]3CC[C@H]2C1=O | -0.103
9 | C[C@@H](c1ccccc1)N1C(=O)[C@H]2[C@H]3[C@H](O)[C@H](O)CC(=NNC(=O)OCc4ccccc4)[C@@H]3CC[C@H]2C1=O | -0.0294
10 | CO[C@H]1COC(=O)CCC[C@H](C)[C@@H](OC)COC(=O)CC=C[C@@H]1C | -0.17
11 | CO[C@H]1COC(=O)CC=C[C@H](C)[C@H](OC)COC(=O)[C@@H](C)NC(=O)CC=C[C@@H]1C | -0.0939
12 | CC(CCN1CCCc2nc(C)c(C)cc21)=NOC[C@@H](C)[C@H](OCc1ccccc1)C(C)C | -0.147
13 | COc1ccc(COC(=O)NN=C2C[C@@H](O)[C@@H](O)[C@@H]3[C@@H]4C(=O)N([C@@H](C)c5ccccc5)C(=O)[C@@H]4CC[C@H]23)cc1 | 0.751
14 | C=C(C)C(=O)OC[C@H]1CN2[C@@H](CC[C@@H](C)[C@@H]2c2ccc(Br)cc2)C(=O)O1 | -0.143
15 | O=C1[C@H]2[C@H]3[C@H](O)[C@H](O)CC(=NOC[C@@H](O)COCc4ccco4)[C@@H]3CC[C@H]2C(=O)N1Cc1ccc2c(c1)OCO2 | -0.0984
16 | O=C(NN=C1C[C@@H](O)[C@@H](O)[C@@H]2[C@@H]3C(=O)N(c4ccc(F)cc4F)C(=O)[C@@H]3CC[C@H]12)OCc1ccccc1 | 0.207
17 | CC(=O)OC[C@H]1O[C@H](CC=NOC[C@@H](O)COCc2ccco2)C=C[C@@H]1OC(C)=O | 0.0509
18 | CCN1C(C)=C(C(=O)OC)[C@@H](c2ccccc2)N2C(=O)[C@](O)(C(=O)OC)CC(C(C)=O)=C12 | -0.22

Row | SMILES | composite z-score
19 | CC(C)CON=C1C[C@@H](O)[C@@H](O)[C@@H]2[C@@H]3C(=O)N([C@@H](C)c4ccccc4)C(=O)[C@@H]3CC[C@@H]12 | -0.0155
20 | COC(=O)CC=C1c2ccccc2[C@H](OC)[C@H]1C | -0.326
21 | CC(=O)OC[C@H]1O[C@H](CC=NOC[C@@H](O)[C@H]2O[C@@H]3OC(C)(C)O[C@@H]3[C@H]2O)C=C[C@@H]1OC(C)=O | 0.145
22 | C#CCCCON=C1C[C@@H](O)[C@@H](O)[C@@H]2[C@@H]3C(=O)N(C[C@@H]4CCCO4)C(=O)[C@@H]3CC[C@H]12 | -0.293
23 | CCN1C(=O)[C@H]2[C@H]3[C@H](O)[C@H](O)CC(=NNC(=O)OCc4ccccc4)[C@H]3CC[C@H]2C1=O | 0.0931
24 | C[C@@H]1CC[C@H]2C(=O)OC(Cc3ccccc3)CN2[C@H]1c1ccc(Br)cc1 (stereo partly specified) | -0.0111
25 | CC(C)=NOC(C)CN1CCCCc2nc(C)c(C)cc21 (stereo unspecified) | -0.145
26 | COC(=O)[C@@H]1CC[C@H](C)[C@@H](c2ccc(C)cc2)N1C(=O)c1ccc(C=NOC[C@@H](O)[C@H]2O[C@@H]3OC(C)(C)O[C@@H]3[C@H]2O)cc1 | 0.0313
27 | CCOC(=O)[C@H](Cc1ccccc1)NC(=O)CCC1CC(OC(=O)NCc2cccc3ccccc23)CC2(CCCC(COC(=O)NCCc3ccccc3OC)O2)O1 (stereo partly specified) | -0.101
28 | CON=C[C@@H](OC)[C@H](C)C=CCC(=O)OC | -0.316
29 | O=C(NCCC[N+]1=CC=NC1c1ccccc1)N1CCCc2nc(-c3ccc(Br)cc3)ccc21 (stereo unspecified) | -0.164
30 | COc1cccc([C@H](O)Cn2cc(-c3ccc(CON=C(C)C)cc3)nn2)c1 | -0.103
31 | C=CC[C@@H]1C=C[C@H](Oc2ccc(C)cc2)[C@@H](COC(=O)NCc2cccc3ccccc23)O1 | -0.0501
32 | COC(=O)[C@H](C)NC(=O)CCC1CC(OC(=O)NCCc2ccc(F)cc2)CC2(CCCC(COC(=O)NCCOc3ccccc3)O2)O1 (stereo partly specified) | 0.0169
33 | CO[C@@H](C(C)C)[C@@H](C)C1OC(=O)CC1O (stereo partly specified) | -0.278
34 | CO[C@@H]1C=CCC(=O)N[C@@H](C)C(=O)OC[C@@H](NS(=O)(=O)c2ccc(C)cc2)[C@H](C)C=CCC(=O)OC[C@H]1C | -0.141
35 | O=C1[C@H]2[C@H]3[C@H](O)[C@H](O)CC(=NO[C@@H]4O[C@H](CO)[C@@H](O)[C@H](O)[C@H]4O)[C@@H]3CC[C@H]2C(=O)N1C1CCCCC1 | -0.126
36 | CCOC(=O)[C@H](CC(C)C)NC(=O)CCC1CC(OC(=O)NCc2ccc3c(c2)OCO3)CC2(CCCC(COC(=O)NCCOc3ccccc3)O2)O1 (stereo partly specified) | 0.0882
